{"source": "PubChem BioAssay AID720517", "about": "(National Center for Advancing Translational Sciences (NCATS), 2013)", "note": "Records with an inconclusive call do not appear. A number with no mark means an inactive call. Calls come from the whole dose curve; as a rule, active = well fitted activation curve with a large enough effect; inconclusive = small, poorly fitted or top-dose-only effect; inactive = flat fitted curve, though single readings scatter.", "data": [{"experiment": "qHTS for Inhibitors of Cell Surface uPA Generation: FP59 Counterscreen for Cherry-picked Compounds; note: 0% is about no effect", "details": "FP59 anthrax toxin cytotoxicity counterscreen, cells; series mostly up to 115 µM; activity (protection from FP59): at the top concentration", "units": {"activity (protection from FP59)": "%"}, "values": [{"smiles": "C[C@H]([C@H](O)c1ccccc1)N(C)C(=O)CN", "activity (protection from FP59)": -0.116}, {"smiles": "O=C(NC(=O)c1ccccc1)Nc1cccc(S(=O)(=O)N2CCCCC2)c1", "activity (protection from FP59)": -1.18}, {"smiles": "O=C(NCCc1ccccc1)C1CCC(=O)N(Cc2cccc(C(F)(F)F)c2)C1", "note": "(centres undefined)", "activity (protection from FP59)": -1.38}, {"smiles": "CCC(NC(=O)Cc1c(C)c2c(cc(C)c3c(C)c(C)oc32)oc1=O)C(=O)O", "note": "(centres undefined)", "activity (protection from FP59)": -1.44}, {"smiles": "CCCc1nc2c(=O)n(C)c(=O)[nH]c2n1CCC", "activity (protection from FP59)": -1.11}, {"smiles": "Cn1cccc1Cc1nnc(SCC(=O)Nc2ccc3c(c2)OCCO3)n1-c1ccc(F)cc1", "activity (protection from FP59)": -1.19}, {"smiles": "COc1cc(CCC(=O)OCC(=O)NCc2ccccc2)cc(OC)c1OC", "activity (protection from FP59)": 0.669}, {"smiles": "Cc1cccn2c(CNCC(C)Oc3cccnc3)c(C(=O)N3CCOCC3)nc12", "note": "(centres undefined)", "activity (protection from FP59)": -1.42}, {"smiles": "O=C(O)COc1ccccc1/C=N/NC(=O)CNC(=O)c1ccco1", "activity (protection from FP59)": -1.05}, {"smiles": "Cc1oc2c(Cl)c(Cl)c(O)c(CN(C)C)c2c1C(=O)c1ccc(Cl)cc1", "activity (protection from FP59)": -0.466}, {"smiles": "COCCNC(=O)COCc1cc(-c2ccc3c(c2)OCO3)on1", "activity (protection from FP59)": -1.49}, {"smiles": "CCC1=NN(C(=O)C(=O)Nc2ccc(OC)cc2)C(O)(C(F)(F)F)C1", "note": "(centres undefined)", "activity (protection from FP59)": -1.44}, {"smiles": "COc1cc(SC)ccc1C(=O)OCc1nc2ccsc2c(=O)[nH]1", "activity (protection from FP59)": -1.26}, {"smiles": "CCOC(=O)N1CCN(C(=O)c2ccc3c(c2)sc2nc(-c4ccc(OC)cc4)cn23)CC1", "activity (protection from FP59)": -1.38}, {"smiles": "COC(=O)CSc1nc(N2CCOCC2)c2c(c1C#N)CCCC2", "activity (protection from FP59)": -1.43}, {"smiles": "O=C(Nc1cccc(NC(=O)c2ccc(F)cc2)c1)c1ccc(F)cc1", "activity (protection from FP59)": -1.25}, {"smiles": "O=C(O)C(Nc1nc(C(F)(F)F)nc2ccccc12)c1ccccc1", "note": "(centres undefined)", "activity (protection from FP59)": -1.46}, {"smiles": "COc1ccccc1N=Nc1c(C)[nH]n(-c2ccccc2)c1=O", "activity (protection from FP59)": -1.4}, {"smiles": "CCCCn1c(=NC(=O)c2ccco2)c(C(=O)OCC)cc2c(=O)n3cccc(C)c3nc21", "activity (protection from FP59)": 10.2}, {"smiles": "CC/C(=N\\Nc1ccccc1[N+](=O)[O-])c1ccc(O)cc1", "activity (protection from FP59)": -1.24}, {"smiles": "CCN(CC)CCCNC(=O)c1cn(C)c(=O)c2c1c1ccccc1n2C", "activity (protection from FP59)": -1.3}, {"smiles": "CC1CC(C)CN(CCCNC(=O)CN2C(=O)CSc3ccc(S(=O)(=O)N4CCOCC4)cc32)C1", "note": "(centres undefined)", "activity (protection from FP59)": -0.379}, {"smiles": "COc1cc(CNCCc2ccccc2)cc(Br)c1OCC(=O)Nc1ccccc1C", "activity (protection from FP59)": -0.583}, {"smiles": "Cc1cc(C)n(C(=O)c2cccc([N+](=O)[O-])c2)n1", "activity (protection from FP59)": -1.19}, {"smiles": "CCCOc1ccc(S(=O)(=O)NNC(=O)c2cc3ccccc3o2)cc1", "activity (protection from FP59)": -0.614}, {"smiles": "CCOc1cc(/C=C(\\C#N)C(=O)NCc2cccnc2)ccc1O", "activity (protection from FP59)": -1.4}, {"smiles": "Cc1cc2[nH]c(=O)c(=O)[nH]c2cc1S(=O)(=O)NC1CCC(C)CC1", "note": "(centres undefined)", "activity (protection from FP59)": -1.23}, {"smiles": "CCCCN(CC)CCNC(=O)c1cc2cc3ccc(Cl)cc3nc2o1", "activity (protection from FP59)": -1.38}, {"smiles": "COc1ccc(CN2CCN(Cc3ccc(C(F)(F)F)cc3)CC2)cc1", "activity (protection from FP59)": -1.38}, {"smiles": "CCc1c(C)sc(NC(=S)N2CC(C)OC(C)C2)c1C(=O)OC", "note": "(centres undefined)", "activity (protection from FP59)": 1.16}, {"smiles": "CCNc1nc(Nc2ccc(C)c(Cl)c2)c2cnn(C)c2n1", "activity (protection from FP59)": -1.25}, {"smiles": "COc1ccc(CC(=O)NNS(=O)(=O)c2ccccc2[N+](=O)[O-])cc1OC", "activity (protection from FP59)": -1.49}, {"smiles": "Cc1ccc2cc(C=O)c(Cl)nc2c1", "activity (protection from FP59)": -1.35}, {"smiles": "O=C(COc1cc2oc(=O)cc(-c3ccccc3)c2cc1Cl)NC(Cc1c[nH]c2ccc(O)cc12)C(=O)O", "note": "(centres undefined)", "activity (protection from FP59)": -1.31}, {"smiles": "COc1ccc(OC)c(NC(=O)C2CC2c2ccccc2)c1", "note": "(centres undefined)", "activity (protection from FP59)": -1.35}, {"smiles": "COc1cc(CNCc2ccc3c(c2)OCO3)c([N+](=O)[O-])cc1OC", "activity (protection from FP59)": -1.32}, {"smiles": "CCC(C)NC(=O)c1ccc2nc(-c3ccc(OC)c(OC)c3)c(-c3ccc(OC)c(OC)c3)nc2c1", "note": "(centres undefined)", "activity (protection from FP59)": -1.24}, {"smiles": "CCOc1cc(C(=S)N2CCOCC2)ccc1OC(=O)c1cccc(C)c1", "activity (protection from FP59)": 12.4}, {"smiles": "Cc1noc(C)c1COc1ccc(C(=O)N2CCN(S(=O)(=O)c3ccc(Cl)cc3)CC2)cc1", "activity (protection from FP59)": -1.01}]}]}
